Inhibition data for 51 compounds are collected here from ChEMBL document CHEMBL4808148, “HDAC6 screening dataset using tau-based substrate in an enzymatic assay yields selective inhibitors and activators” (2021).

Hit rate of the full screen: of about 5,600 compounds, about 390 (7%) showed an effect of 50% or more. Shown is part of a subset that was picked to be rich in strong results. Positions of bridges follow the written chain, without caps; N, C: chain ends. Non-standard residues stand in square brackets, D forms with d. Residues, ends and D or L forms follow the SMILES beside them. hArg = N=C(N)NCCCC[C@H](N)C(=O)O; Mpa = O=C(O)CCS

For this assay, the target named is T1, Protein deacetylase HDAC6 (Homo sapiens) (UniProt Q9UBN7).
T1 sequence (whole entry): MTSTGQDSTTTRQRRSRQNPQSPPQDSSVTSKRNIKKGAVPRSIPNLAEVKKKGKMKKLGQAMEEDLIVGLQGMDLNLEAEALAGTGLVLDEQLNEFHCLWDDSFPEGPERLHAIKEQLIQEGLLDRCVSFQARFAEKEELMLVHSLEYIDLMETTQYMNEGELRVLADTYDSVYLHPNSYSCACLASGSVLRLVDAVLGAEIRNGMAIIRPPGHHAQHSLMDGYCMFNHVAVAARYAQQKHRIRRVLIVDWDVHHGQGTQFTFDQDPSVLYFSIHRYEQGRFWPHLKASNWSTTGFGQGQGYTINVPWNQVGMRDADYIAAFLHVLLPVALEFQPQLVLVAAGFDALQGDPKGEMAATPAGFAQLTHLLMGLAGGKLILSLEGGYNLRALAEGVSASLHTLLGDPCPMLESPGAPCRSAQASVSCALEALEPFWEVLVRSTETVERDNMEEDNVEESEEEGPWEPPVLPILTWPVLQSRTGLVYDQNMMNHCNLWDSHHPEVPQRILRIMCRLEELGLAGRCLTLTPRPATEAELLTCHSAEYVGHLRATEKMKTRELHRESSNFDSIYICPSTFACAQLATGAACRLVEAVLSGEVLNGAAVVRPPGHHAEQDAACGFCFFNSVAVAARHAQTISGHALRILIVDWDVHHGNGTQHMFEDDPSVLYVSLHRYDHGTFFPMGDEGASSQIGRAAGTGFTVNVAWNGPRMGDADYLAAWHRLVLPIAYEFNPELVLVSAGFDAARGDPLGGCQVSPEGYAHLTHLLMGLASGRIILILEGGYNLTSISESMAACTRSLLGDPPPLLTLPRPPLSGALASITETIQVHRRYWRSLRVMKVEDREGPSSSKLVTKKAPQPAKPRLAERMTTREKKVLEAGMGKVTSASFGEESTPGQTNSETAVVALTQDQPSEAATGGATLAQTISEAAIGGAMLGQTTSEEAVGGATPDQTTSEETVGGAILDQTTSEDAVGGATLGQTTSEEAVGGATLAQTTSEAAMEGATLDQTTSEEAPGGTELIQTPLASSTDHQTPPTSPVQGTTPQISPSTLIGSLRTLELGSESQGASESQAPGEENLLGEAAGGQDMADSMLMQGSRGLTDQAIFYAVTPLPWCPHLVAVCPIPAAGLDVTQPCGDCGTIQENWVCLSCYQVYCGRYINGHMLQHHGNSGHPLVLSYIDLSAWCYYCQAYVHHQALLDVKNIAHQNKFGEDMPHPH
The note with it: at 10 µM.
In the case of `COC1CCN(c2cccc(-c3cc(NC(C)=O)nc(-n4nc(C)cc4C)n3)n2)CC1`, the inhibition (usually the change of the read-out against control, counted positive when it falls) is 20.5%.

`CN1CCN(C(=O)c2nc3ccc(Cl)cc3[nH]2)CC1`: the inhibition amounted to 16.2%.

As for `Oc1ccnc2cc(Cl)ccc12`, the inhibition came out at 28.9%.

On to `CCOC(=O)c1ccc(N2NC(=O)/C(=C/c3ccc([N+](=O)[O-])o3)C2=O)cc1`, for which the inhibition stood at 66.9%.

Turning to `CCC[C@H](NC(=O)[C@@H]1[C@H]2CCC[C@H]2CN1C(=O)[C@@H](NC(=O)[C@@H](NC(=O)c1cnccn1)C1CCCCC1)C(C)(C)C)C(=O)C(=O)NC1CC1`, the inhibition is -8.83%.

`CCOc1cccc(NC(=O)c2ccc(N3CCCC3)c(C(F)(F)F)c2)c1`: the inhibition was 69.4%.

On to `CCC(CC)(CC(=O)Nc1cccc(/C=C/c2nc(C3CCC3)cs2)c1)C(=O)O`, for which the inhibition stood at 87.3%.

With `O=C1NCCN1CCN1CCC(c2cn(-c3ccc(F)cc3)c3ccc(Cl)cc23)CC1`, the inhibition was 3.95%.

For the compound `O=S(=O)(O)c1cc(O)ccc1O`, the inhibition is -4.71%.

Turning to `COc1cnc(-n2cnc(C)n2)c2[nH]cc(C(=O)C(=O)N3CCN(C(=O)c4ccccc4)CC3)c12`, the inhibition worked out at 12.8%.

For the compound `NC(C(=O)O)c1ccc(C(=O)O)c(O)c1` (racemic), the inhibition is -7.25%.

For `Cc1nnc(C(C)C)n1[C@H]1C[C@H]2CC[C@@H](C1)N2CC[C@H](NC(=O)C1CCC(F)(F)CC1)c1ccccc1`, the inhibition was 25%.

`O=C(/C=C/c1cccnc1)c1ccncc1`: the inhibition stood at 2.24%.

For the compound `CC(=O)Oc1c(C)cc(OCC(O)CNC(C)C)c(C)c1C` (stereo unspecified), the inhibition was 28.4%.

Take `COC(=O)N1CCN(Cc2cccc(NC(=O)Nc3ccc(C)nc3)c2F)CC1`: the inhibition was 57.5%.

Turning to `O=C(O)c1ccccc1`, the inhibition is -0.18%.

With `O=S(=O)(N[C@H]1CC[C@@](c2cc(F)ccc2F)(S(=O)(=O)c2ccc(Cl)cc2)CC1)C(F)(F)F`, the inhibition was 19.5%.

For the compound `CC(C)(CCCCCCCCCCC(C)(C)CC(=O)O)CC(=O)O`, the inhibition is -0.28%.

As to `CC(=O)C(=Cc1cc(O)c(O)c([N+](=O)[O-])c1)C(C)=O`, the inhibition stood at 13.4%.

For the compound `CCN(CC)CCNC(=O)c1c(C)[nH]c(/C=C2\C(=O)Nc3ccc(F)cc32)c1C`, the inhibition was 16.3%.

Turning to `CN(C)C(=O)Nc1cccc(-c2ccc(N(C)C)cc2)c1`, the inhibition turned out to be 94.6%.

On to `COc1ccc(C(=O)c2ccccc2O)c(O)c1`, for which the inhibition stood at 8.93%.

Take `CCNC(=O)/C=C/c1cccc(Br)c1`: the inhibition was found to be 54.9%.

In the case of `CCOc1cc(C(=O)Nc2ccc(Cl)c(-c3nc4ccccc4[nH]3)c2)cc(OCC)c1OCC`, the inhibition was 11.9%.

Turning to `O=C(c1c(O)nc2cc(Cl)ccc2c1O)C1CC1`, the inhibition is -2.41%.

In the case of `CSc1ccc(OCc2ncc([N+](=O)[O-])n2C)cc1`, the inhibition came to 57.1%.

With `CCN(CC)CCOC(=O)C(Cc1cccc2ccccc12)CC1CCCO1` (stereo unspecified), the inhibition is 2%.

In the case of `Oc1ccc2ccccc2c1SSc1c(O)ccc2ccccc12`, the inhibition is 0.31%.

For the compound `CC(C)c1c(NC(=O)Nc2ccc(Cl)cc2)c(=O)n(-c2ccccc2)n1C`, the inhibition was -4.84%.

With `O=S(=O)(NC1CCNCC1)c1cc(S(=O)(=O)c2ccccc2)ccc1C(F)(F)F`, the inhibition was -7.14%.

As for `NC(=O)C[C@H](N)C(=O)O`, the inhibition is 16.2%.

Turning to `CCNC(=O)[C@@H]1CCCN1C(=O)[C@H](CCCNC(=N)N)NC(=O)[C@H](CC(C)C)NC(=O)[C@@H](CC(C)C)NC(=O)[C@H](Cc1ccc(O)cc1)NC(=O)[C@H](CO)NC(=O)[C@H](Cc1c[nH]c2ccccc12)NC(=O)[C@H](Cc1c[nH]cn1)NC(=O)[C@@H]1CCC(=O)N1`, the inhibition turned out to be 33.6%.

Consider `CCCCCCNC(=O)n1cc(F)c(=O)[nH]c1=O`, for which the inhibition came out at 5.48%.

On to `N#Cc1c(O)c2c(-c3ccc(-c4ccccc4O)cc3)csc2[nH]c1=O`, for which the inhibition stood at 94.5%.

For `CN1CCN(C2=Nc3ccccc3Sc3ccc(Cl)cc32)CC1`, the inhibition worked out at 29.6%.

Take `N[C@@]1(C(=O)O)CS(=O)(=O)[C@H]2[C@H](C(=O)O)[C@H]21`: the inhibition was 9.11%.

As to `NS(=O)(=O)c1cc2c(cc1C(F)(F)F)NC(Cc1ccccc1)NS2(=O)=O` (stereo unspecified), the inhibition was 103%.

Take `O=C(Cc1ccc(-c2ccc(OCCN3CCOCC3)cc2)cn1)NCc1ccccc1`: the inhibition was determined as 9.75%.

For `CCCOc1ccc2[nH]c(NC(=O)OC)nc2c1`, the inhibition came to 31.6%.

Take `O=C1Nc2ccc(I)cc2C1=Cc1cc(Br)c(O)c(Br)c1`: the inhibition is 72.9%.

For `C/C(=C\C(=O)Nc1ccccc1C(=O)O)c1ccc2ccccc2c1`, the inhibition amounted to 27.8%.

With `CCCC1C(=O)N2C(N(C)C)=Nc3ccc(C)cc3N2C1=O` (stereo unspecified), the inhibition was found to be 67.9%.

Turning to `N=C(N)NCCCC[C@@H]1NC(=O)CCSSC[C@@H](C(N)=O)NC(=O)[C@@H]2CCCN2C(=O)[C@H](Cc2c[nH]c3ccccc23)NC(=O)[C@H](CC(=O)O)NC(=O)CNC1=O` ([Mpa][hArg]GDWPC-NH2; disulfide 1-7), the inhibition amounted to 6.3%.

As for `OC[C@H]1O[C@@H](Oc2cc(O)cc(/C=C/c3ccc(O)cc3)c2)[C@H](O)[C@@H](O)[C@@H]1O`, the inhibition came to 31.5%.

As to `O=C1NC(c2cccc([N+](=O)[O-])c2)=CCN1c1ccccc1O`, the inhibition came to 31.3%.

As for `O=C(O)[C@@H]1C[C@@H](O)CN1`, the inhibition came out at 16.1%.

Turning to `O=c1cc(N2CCOCC2)oc2c(-c3cccc4c3sc3ccccc34)cccc12`, the inhibition came out at -7.08%.

In the case of `O=C(N/N=C/c1ccc([N+](=O)[O-])o1)c1ccc(O)cc1`, the inhibition is 18.8%.

As for `Cc1ccc(NC(=O)c2ccc(CN3CCN(C)CC3)cc2)cc1Nc1nc(-c2cccnc2)cs1`, the inhibition is 89.4%.

In the case of `Cc1ccc(/C(=C\CN2CCCC2)c2cccc(/C=C/C(=O)O)n2)cc1`, the inhibition turned out to be -6.81%.

On to `CC1=C(C(=O)Nc2cc3cn[nH]c3cc2F)C(c2ccc(C(F)(F)F)cc2)CC(=O)N1` (stereo unspecified), for which the inhibition was 24.4%.
